Test results as given in PubChem BioAssay (NCATS).
Several values for one entry are separate records, joined by “and”; a condition that tells them apart may be missing. Identical values can stand only once. Records with an inconclusive call do not appear. The source holds several records for some structures; these can differ, active in one and inactive in another. Values without a mark were called inactive. Activity calls are given as the source filed them. The call rests on the fitted dose curve; in most records, active means well fitted inhibition curve with a large enough effect; inconclusive means small, poorly fitted or top-dose-only effect; inactive means flat fitted curve, though single readings scatter.

Tested on: NIH3T3
Assay: Cytotoxic Profiling of Annotated Libraries Using Quantitative High-Throughput Screening (AID 1296008); further: potency means the concentration at half of the fitted maximal effect; on max response: on the % scale 0 is the no-effect control and ±100 the full control effect
Details: Five cell lines viability, CellTiter-Glo ATP luminescence, 48-72 h; max response: active compounds read low
Method in brief: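 Compounds were pin-transferred onto cells and incubated 48 or 72 hr at 37 degree Celsius, 95% humidity. CellTiter-Glo was added, plates sat 10 min at room temperature, then ATP-coupled luminescence was imaged as the viability read-out.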
Further: nearly all actives have a fitted effect of over 60% in size.

Structure (SMILES)	max response	Potency	outcome
CC(O)=C(C#N)C(=O)Nc1cc(Br)ccc1Br	-15.7%		
O=C(NCC1CCOCC1)c1cnc(Nc2ccc(Cl)cc2Cl)nc1C(F)(F)F	-3.44% and -3.65%		
CC(C)(O)C=CC(=O)[C@](C)(O)[C@H]1[C@H](O)C[C@]2(C)[C@@H]3CC=C4[C@@H](C=C(O)C(=O)C4(C)C)[C@]3(C)C(=O)C[C@@]12C		2960 nM (active)	
C=C1C[C@H]2[C@H]3CCC(=O)[C@@]3(C)CC[C@@H]2[C@@]2(C)C=CC(=O)C=C12	-14.2%		
C/C=C(/C)C(=O)O[C@H]1C(C)=C2[C@H]([C@@H]1OC(=O)CCCCCCC)[C@@](C)(OC(C)=O)C[C@H](OC(=O)CCC)[C@@]1(O)[C@H]2OC(=O)[C@@]1(C)O		51.7 nM (active)	
C[C@@H]1[C@H](O)[C@@H](C)C=CC=CCCC=CC=CC=CC=C[C@H](O[C@H]2O[C@@H](C)[C@H](O)[C@@H](N)[C@@H]2O)CC2O[C@](O)(C[C@@H](O)[C@H](O)CC[C@@H](O)C[C@@H](O)C[C@@H](O)CC(=O)O[C@H]1C)C[C@H](O)[C@H]2C(=O)O	-3.28%		
COc1ccc(CC2NCCc3cc(OC)c(OC)cc32)cc1OC (stereo unspecified)	-2.7%		
C[C@H]1CCCC=CC2C[C@H](O)C[C@@H]2[C@H](O)C=CC(=O)O1 (stereo partly specified)		1050 nM (active)	
OCCCBr	-4.76%		
CCN(CC)C(=O)c1ccc(C2=CC3(CCNCC3)Oc3cccc(O)c32)cc1	0.128%		inactive
CC[C@H]1C=CC=CC[C@@H](C)[C@H](O)[C@@](C)(O)C(=O)[C@@H](C)[C@H](O)[C@@H](C)C(=O)[C@@H](C)[C@H](O)[C@@H](C)C=CC(=O)O[C@@H]2[C@@H](C)[C@H](CC1)O[C@]1(CC[C@H](C)[C@H](C[C@@H](C)O)O1)[C@H]2C		16600 nM (active)	
Cc1ccccc1-n1c(Cn2cnc3c(N)ncnc32)nc2cccc(C)c2c1=O	-1.65%	2640 nM (active)	
COc1ccc2c(c1)CN(C)CC2c1ccc(Cl)c(Cl)c1 (stereo unspecified)	-1.98%		
c1cc2c(cc1[C@H]1OC[C@H]3[C@H]1CO[C@H]3c1ccc3c(c1)OCO3)OCO2			inactive
O=[N+]([O-])c1ccc([As](=O)(O)O)cc1			inactive
COCCOCCO	2.23%		
CC(N[C@H]1C[C@H]1c1ccccc1)c1ccc2c(c1)OCCO2 (stereo partly specified)	4.85% and -28.5%		
CC(=O)OCC1=C(C(=O)O)N2C(=O)[C@@H](N)[C@@H]2SC1	-7.48%		
Cc1nc(-c2ccc(-c3ccc(C(=O)N4CCc5cc6c(cc54)C4(CCN(C)CC4)CO6)cc3)c(C)c2)no1	1.47%		
CC(C)(C)C(O)C(Oc1ccc(Cl)cc1)n1cncn1 (stereo unspecified)	3.17%		
Cc1c(C(=O)Nc2cccc(C(F)(F)F)c2)cc(-c2ccccc2)n1CCCN1CCOCC1	-26.5% and -21.7%		
O=C1CCC[C@@H]2[C@H]3CCCN4CCC[C@@H](CN12)[C@@H]34			inactive
O=C1C(I)=CC(=C(c2cc(I)c(O)c(I)c2)c2ccccc2C(=O)O)C=C1I			inactive
CC(C)(C)NC[C@H](O)c1ccc(O)cc1Cl	-4.5%		

Tested on: CRL-7250
Assay: qHTS assay to identify novel small-molecules to repurpose for Merkel cell carcinoma treatment (AID 1296009)
Details: MCC and control cell lines, CellTiter-Glo viability, 72 h; at 44.8 µM (top of the series) unless noted
Method in brief: (§1)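 Viability readout: ATP luminescence (CellTiter-Glo) after 72 hr drug exposure at 37 degree celsius. Dose-response format was 8 points for NPC and 11 points for MIPE; data normalized to in-plate controls.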

Structure (SMILES)	outcome
CC(O)CN1CCN(CC(=O)[O-])CCN(CC(=O)[O-])CCN(CC(=O)[O-])CC1.[Gd+3] (stereo unspecified)	inactive
COC1=C[C@@H]2[C@@H]3Cc4ccc(OC)c(O)c4[C@]2(CCN3C)CC1=O	inactive
COc1ccc2c(c1)CN(C)CC2c1ccc(Cl)c(Cl)c1 (stereo unspecified)	inactive
O=[N+]([O-])c1ccc([As](=O)(O)O)cc1	inactive
CC(=O)OCC1=C(C(=O)O)N2C(=O)[C@@H](N)[C@@H]2SC1	inactive
CC(C)(C)C(O)C(Oc1ccc(Cl)cc1)n1cncn1 (stereo unspecified)	inactive [at 92 µM]
O=C1C(I)=CC(=C(c2cc(I)c(O)c(I)c2)c2ccccc2C(=O)O)C=C1I	inactive

Tested on: HACAT
Assay: as above
Details: MCC and control cell lines, CellTiter-Glo viability, 72 h; at 44.8 µM (top of the series) unless noted
Method in brief: as §1

Structure (SMILES)	outcome
CCCCCCCCCC(CC)c1ccc(S(=O)(=O)O)cc1 (stereo unspecified)	inactive [at 92 µM]
CCOP(=O)(NC(C)C)Oc1ccc(SC)c(C)c1 (stereo unspecified)	inactive [at 92 µM]
COC1=C[C@@H]2[C@@H]3Cc4ccc(OC)c(O)c4[C@]2(CCN3C)CC1=O	inactive
C=C1C[C@H]2[C@H]3CCC(=O)[C@@]3(C)CC[C@@H]2[C@@]2(C)C=CC(=O)C=C12	inactive
C[C@@H]1[C@H](O)[C@@H](C)C=CC=CCCC=CC=CC=CC=C[C@H](O[C@H]2O[C@@H](C)[C@H](O)[C@@H](N)[C@@H]2O)CC2O[C@](O)(C[C@@H](O)[C@H](O)CC[C@@H](O)C[C@@H](O)C[C@@H](O)CC(=O)O[C@H]1C)C[C@H](O)[C@H]2C(=O)O	inactive
COc1ccc(CC2NCCc3cc(OC)c(OC)cc32)cc1OC (stereo unspecified)	inactive
CCN(CC)C(=O)c1ccc(C2=CC3(CCNCC3)Oc3cccc(O)c32)cc1	inactive
COc1ccc2c(c1)CN(C)CC2c1ccc(Cl)c(Cl)c1 (stereo unspecified)	inactive
c1cc2c(cc1[C@H]1OC[C@H]3[C@H]1CO[C@H]3c1ccc3c(c1)OCO3)OCO2	inactive
O=[N+]([O-])c1ccc([As](=O)(O)O)cc1	inactive
CC(N[C@H]1C[C@H]1c1ccccc1)c1ccc2c(c1)OCCO2 (stereo partly specified)	inactive
Cc1nc(-c2ccc(-c3ccc(C(=O)N4CCc5cc6c(cc54)C4(CCN(C)CC4)CO6)cc3)c(C)c2)no1	inactive
O=C1C(I)=CC(=C(c2cc(I)c(O)c(I)c2)c2ccccc2C(=O)O)C=C1I	inactive
